Calls of active or inactive are those of the source. How the source made its calls: active means hit-call score of the fitted dose curve at least 0.9, where 1 is the maximum; inactive means score below 0.9.
experiment: CCTE_Shafer_MEA_acute_per_network_burst_electrodes_number_mean: CCTE's Neural Acute Assay for Mean Number of Electrodes in a Network Burst, Shafer Lab (AID 2284021);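 further: curves fitted for decreases only so hits reduce electrodes per burst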
How it was run: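 Rat primary cortical neurons on 48-well MEAs, DIV 13 or 15, were treated at 0.03-40 uM. Spikes were detected at 8x rms noise and recorded at 37 C. The mean electrodes per network burst in a 40 min exposure recording was expressed as percent change from a 40 min baseline.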

Structure (SMILES) | outcome | AC50
CCOc1nc(F)cc2nc(S(=O)(=O)Nc3c(Cl)cccc3Cl)nn12 | inactive | –
N#CN=C1SCCN1Cc1ccc(Cl)nc1 | inactive | –
Clc1nc(Cl)nc(Nc2ccccc2Cl)n1 | inactive | –
CC1(C)C(C(=O)OC(C#N)c2cccc(Oc3ccccc3)c2)C1(C)C (stereo not given) | – | 0.12 µM (active)
O=C(Nc1ccccc1-c1ccc(Cl)cc1)c1cccnc1Cl | inactive | –
CNC(=O)Oc1cccc2ccccc12 | inactive | –
COP(=S)(OC)SCn1nnc2ccccc2c1=O | inactive | –
OC(c1ccc(Cl)cc1)(c1ccc(Cl)cc1)C(Cl)(Cl)Cl | – | 20 µM (active)
C=C(C)CN(CC)c1c([N+](=O)[O-])cc(C(F)(F)F)cc1[N+](=O)[O-] | inactive | –
CN/C(=N\[N+](=O)[O-])NCc1cnc(Cl)s1 | inactive | –
